Assay results as given in the supplement of paper PMC11732987, “Enantioselective OTUD7B fragment discovery through chemoproteomics screening and high-throughput optimisation” (Communications Chemistry, 2025).

Experiments:
Assay in all cases: log2 ratio of Biotin-Ahx-Ub-VS probe labelling (fragment/DMSO); higher = less target engagement (more negative = stronger competition), active = hit call of the paper (q ≤ 0.05, log2 ratio ≤ -1)
Conditions in all cases: compound concentration: 200 uM; treatment time: 3 h
OTUD6B = biological target: T1, OTUD6B (UniProt Q8N6M0)
T1 sequence (whole entry): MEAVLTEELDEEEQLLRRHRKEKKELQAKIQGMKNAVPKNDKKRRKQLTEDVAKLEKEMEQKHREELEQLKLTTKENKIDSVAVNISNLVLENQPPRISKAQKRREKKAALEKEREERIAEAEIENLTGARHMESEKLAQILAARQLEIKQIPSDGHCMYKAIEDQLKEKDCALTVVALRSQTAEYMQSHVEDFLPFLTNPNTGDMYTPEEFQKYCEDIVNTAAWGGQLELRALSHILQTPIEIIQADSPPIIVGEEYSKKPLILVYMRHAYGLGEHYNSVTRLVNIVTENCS
Outline: (§1)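 Fragment (200 µM) or vehicle was incubated for 3 h with triplicate HEK293T lysate samples of 495 µg, which were then treated with Biotin-Ahx-Ub-VS at 0.5 µM final for 1 h. Labelled DUBs were enriched on NeutrAvidin, digested with LysC and trypsin, and analysed by diaPASEF LC-MS/MS. Values are average log2 fragment/vehicle ratios from an unpaired t-test on global-median-normalised Spectronaut label-free quantities, using proteins with ≥2 unique peptides.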

OTUD7B = biological target: T2, OTUD7B (UniProt Q6GQQ9)
T2 sequence (whole entry): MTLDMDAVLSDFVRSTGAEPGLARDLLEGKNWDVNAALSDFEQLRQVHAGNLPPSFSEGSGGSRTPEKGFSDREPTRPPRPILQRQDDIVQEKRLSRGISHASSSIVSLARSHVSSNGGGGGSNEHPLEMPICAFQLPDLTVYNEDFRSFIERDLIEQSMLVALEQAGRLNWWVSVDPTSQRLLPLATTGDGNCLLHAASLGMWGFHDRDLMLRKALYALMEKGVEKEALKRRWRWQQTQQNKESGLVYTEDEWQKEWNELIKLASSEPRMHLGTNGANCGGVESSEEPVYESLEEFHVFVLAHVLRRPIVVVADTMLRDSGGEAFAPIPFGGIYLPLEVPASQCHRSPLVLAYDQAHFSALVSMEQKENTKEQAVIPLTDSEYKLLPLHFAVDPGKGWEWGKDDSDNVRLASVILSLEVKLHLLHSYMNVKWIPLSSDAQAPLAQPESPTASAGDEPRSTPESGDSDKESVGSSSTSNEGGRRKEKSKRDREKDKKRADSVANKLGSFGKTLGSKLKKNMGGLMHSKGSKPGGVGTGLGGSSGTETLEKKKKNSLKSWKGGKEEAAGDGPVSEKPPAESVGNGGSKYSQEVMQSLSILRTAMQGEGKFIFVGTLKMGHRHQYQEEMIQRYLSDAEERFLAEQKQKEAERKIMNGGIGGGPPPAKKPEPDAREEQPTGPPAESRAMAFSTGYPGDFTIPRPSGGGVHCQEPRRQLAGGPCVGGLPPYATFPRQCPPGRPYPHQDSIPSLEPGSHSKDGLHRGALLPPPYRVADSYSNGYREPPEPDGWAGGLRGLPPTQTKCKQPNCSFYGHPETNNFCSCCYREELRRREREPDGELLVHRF
Outline: as §1

PRPF8 = PRPF8 (UniProt Q6P2Q9)
Outline: as §1

PSMD7 = biological target: T3, PSMD7 (UniProt P51665)
T3 sequence (whole entry): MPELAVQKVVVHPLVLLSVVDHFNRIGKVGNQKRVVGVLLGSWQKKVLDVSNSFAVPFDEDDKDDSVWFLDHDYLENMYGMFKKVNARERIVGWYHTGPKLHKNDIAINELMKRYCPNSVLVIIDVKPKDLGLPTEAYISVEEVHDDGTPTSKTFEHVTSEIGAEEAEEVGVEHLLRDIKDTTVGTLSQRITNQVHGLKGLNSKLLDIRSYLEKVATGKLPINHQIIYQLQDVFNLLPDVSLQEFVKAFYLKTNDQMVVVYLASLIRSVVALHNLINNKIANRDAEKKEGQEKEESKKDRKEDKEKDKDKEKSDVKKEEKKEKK
Outline: as §1

UCHL1 = UCHL1 (UniProt P09936)
Outline: as §1

UCHL3 = biological target: T4, UCHL3 (UniProt P15374)
T4 sequence (whole entry): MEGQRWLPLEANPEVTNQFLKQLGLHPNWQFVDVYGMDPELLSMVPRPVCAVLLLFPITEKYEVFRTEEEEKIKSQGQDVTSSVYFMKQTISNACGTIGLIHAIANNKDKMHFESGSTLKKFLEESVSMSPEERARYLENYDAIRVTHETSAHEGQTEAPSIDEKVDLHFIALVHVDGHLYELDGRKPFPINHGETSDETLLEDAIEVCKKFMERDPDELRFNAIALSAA
Outline: as §1

UCHL5 = biological target: T5, UCHL5 (UniProt Q9Y5K5)
T5 sequence (whole entry): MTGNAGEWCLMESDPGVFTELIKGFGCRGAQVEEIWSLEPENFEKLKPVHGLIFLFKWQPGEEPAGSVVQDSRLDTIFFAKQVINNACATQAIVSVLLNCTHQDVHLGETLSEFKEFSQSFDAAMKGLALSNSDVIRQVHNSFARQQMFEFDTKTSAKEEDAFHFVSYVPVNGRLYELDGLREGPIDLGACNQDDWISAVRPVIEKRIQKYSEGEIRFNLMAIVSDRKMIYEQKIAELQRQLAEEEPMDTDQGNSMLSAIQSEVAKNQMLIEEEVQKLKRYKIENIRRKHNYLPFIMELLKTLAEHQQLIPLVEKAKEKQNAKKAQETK
Outline: as §1

USP10 = USP10 (UniProt Q14694)
Outline: as §1

USP15 = biological target: T6, USP15 (UniProt Q9Y4E8)
T6 sequence (whole entry): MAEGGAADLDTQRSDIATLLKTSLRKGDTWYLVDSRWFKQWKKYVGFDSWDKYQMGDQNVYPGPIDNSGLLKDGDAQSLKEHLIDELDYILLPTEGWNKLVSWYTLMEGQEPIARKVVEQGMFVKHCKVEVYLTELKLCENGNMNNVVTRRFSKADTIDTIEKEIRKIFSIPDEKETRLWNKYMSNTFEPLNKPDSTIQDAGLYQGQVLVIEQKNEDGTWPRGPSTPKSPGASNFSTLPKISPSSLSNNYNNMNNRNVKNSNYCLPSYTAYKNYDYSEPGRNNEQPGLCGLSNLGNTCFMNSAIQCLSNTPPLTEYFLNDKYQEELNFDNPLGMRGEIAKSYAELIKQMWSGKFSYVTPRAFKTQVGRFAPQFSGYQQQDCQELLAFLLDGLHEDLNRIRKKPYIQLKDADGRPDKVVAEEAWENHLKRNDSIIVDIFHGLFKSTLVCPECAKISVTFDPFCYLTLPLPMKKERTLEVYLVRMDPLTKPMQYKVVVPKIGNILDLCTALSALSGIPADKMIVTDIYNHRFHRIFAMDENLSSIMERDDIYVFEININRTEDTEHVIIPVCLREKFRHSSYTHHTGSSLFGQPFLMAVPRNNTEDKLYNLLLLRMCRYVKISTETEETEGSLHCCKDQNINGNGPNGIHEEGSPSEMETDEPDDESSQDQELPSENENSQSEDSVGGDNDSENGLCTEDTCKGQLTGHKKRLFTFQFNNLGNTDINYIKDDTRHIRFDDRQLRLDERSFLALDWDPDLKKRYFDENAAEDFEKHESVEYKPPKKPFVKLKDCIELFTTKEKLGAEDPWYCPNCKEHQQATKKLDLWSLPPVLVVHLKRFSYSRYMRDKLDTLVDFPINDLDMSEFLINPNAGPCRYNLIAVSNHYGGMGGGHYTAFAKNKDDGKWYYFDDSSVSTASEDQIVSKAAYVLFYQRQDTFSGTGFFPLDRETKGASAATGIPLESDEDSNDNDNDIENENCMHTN
Outline: as §1

USP16 = USP16 (UniProt Q9Y5T5)
Outline: as §1

Measured: log2 ratio of Biotin-Ahx-Ub-VS probe labelling

Sequence of USP10 (Q14694 whole entry): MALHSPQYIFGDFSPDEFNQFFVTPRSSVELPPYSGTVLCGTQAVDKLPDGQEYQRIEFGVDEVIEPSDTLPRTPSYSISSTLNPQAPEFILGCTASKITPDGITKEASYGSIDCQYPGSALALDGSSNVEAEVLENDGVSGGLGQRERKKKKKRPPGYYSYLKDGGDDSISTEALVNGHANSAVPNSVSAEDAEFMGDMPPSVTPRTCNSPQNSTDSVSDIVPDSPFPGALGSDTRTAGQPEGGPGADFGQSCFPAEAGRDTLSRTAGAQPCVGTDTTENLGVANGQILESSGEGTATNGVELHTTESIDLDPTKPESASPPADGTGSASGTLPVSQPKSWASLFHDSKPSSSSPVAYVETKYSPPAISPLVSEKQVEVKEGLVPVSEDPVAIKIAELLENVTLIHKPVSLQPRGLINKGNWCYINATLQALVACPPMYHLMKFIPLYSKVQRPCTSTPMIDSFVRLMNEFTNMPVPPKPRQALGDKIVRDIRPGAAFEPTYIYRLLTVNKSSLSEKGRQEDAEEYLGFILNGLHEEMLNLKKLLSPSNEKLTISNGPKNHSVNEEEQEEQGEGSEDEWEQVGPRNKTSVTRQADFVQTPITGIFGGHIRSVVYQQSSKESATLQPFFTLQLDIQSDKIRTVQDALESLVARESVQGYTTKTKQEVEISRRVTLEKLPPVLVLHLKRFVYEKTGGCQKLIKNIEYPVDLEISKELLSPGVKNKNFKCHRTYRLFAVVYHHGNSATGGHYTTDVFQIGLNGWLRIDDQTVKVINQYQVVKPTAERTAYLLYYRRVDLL
Sequence of UCHL1 (P09936 whole entry, looked up): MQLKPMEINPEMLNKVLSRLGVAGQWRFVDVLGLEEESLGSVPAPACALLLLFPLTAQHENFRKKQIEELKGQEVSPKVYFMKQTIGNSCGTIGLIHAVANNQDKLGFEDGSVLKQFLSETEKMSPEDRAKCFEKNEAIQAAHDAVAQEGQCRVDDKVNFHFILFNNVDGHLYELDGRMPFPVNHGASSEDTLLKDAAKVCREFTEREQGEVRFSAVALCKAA
Sequence of USP16 (Q9Y5T5 whole entry, looked up): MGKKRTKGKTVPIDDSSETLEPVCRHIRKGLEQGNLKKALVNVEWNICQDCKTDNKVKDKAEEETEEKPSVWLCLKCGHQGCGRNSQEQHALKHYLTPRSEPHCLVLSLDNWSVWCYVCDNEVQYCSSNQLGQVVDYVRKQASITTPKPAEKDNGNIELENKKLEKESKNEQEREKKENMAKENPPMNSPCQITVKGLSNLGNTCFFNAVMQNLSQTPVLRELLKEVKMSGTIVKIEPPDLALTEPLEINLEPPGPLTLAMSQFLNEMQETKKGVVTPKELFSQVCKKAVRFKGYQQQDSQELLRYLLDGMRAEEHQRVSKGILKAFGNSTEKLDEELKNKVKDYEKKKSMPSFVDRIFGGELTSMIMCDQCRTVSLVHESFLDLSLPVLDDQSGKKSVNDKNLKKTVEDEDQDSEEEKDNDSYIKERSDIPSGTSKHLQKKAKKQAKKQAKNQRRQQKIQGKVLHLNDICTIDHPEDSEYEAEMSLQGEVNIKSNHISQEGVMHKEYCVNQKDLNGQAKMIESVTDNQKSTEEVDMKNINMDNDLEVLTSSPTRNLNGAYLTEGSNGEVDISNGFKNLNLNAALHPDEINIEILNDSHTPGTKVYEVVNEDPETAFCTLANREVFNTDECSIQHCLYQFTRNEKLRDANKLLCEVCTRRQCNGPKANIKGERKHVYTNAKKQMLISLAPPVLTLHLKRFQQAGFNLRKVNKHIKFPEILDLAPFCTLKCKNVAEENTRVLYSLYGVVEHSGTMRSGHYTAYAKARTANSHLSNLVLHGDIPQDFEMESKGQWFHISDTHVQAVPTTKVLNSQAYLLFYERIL

O=C(CCl)N1c2ccccc2NC(=O)C12CCCC2
inactive: OTUD6B -0.0738 | OTUD7B -0.0903 | PRPF8 -0.16 | PSMD7 0.0949 | UCHL1 -0.493 | UCHL3 0.749 | UCHL5 -0.148 | USP10 -0.393 | USP15 0.113 | USP16 0.103
